These results are taken from PubChem BioAssay (EPA / NIEHS).

Several values for one entry are separate records, joined by “and”; a condition that tells them apart may be missing. Equal entries are not always repeated. Some structures have more than one record in an assay (separate samples or runs), and their calls can disagree. Activity calls are given as the source filed them. Rule for the calls: active = hit-call score of the fitted dose curve at least 0.9, where 1 is the maximum; inactive = score below 0.9.

Read-out in one test: CD40, CD40 (gene 958)
Briefly: BSK_LPS_CD40: BioMAP Diversity Plus: LPS Assay for CD40 Biomarker Activity (AID 2283076). As to conditions: primary human HUVEC with PBMC; actives raise or lower the signal. The procedure, abridged:
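Primary human umbilical vein endothelial cells co-cultured with peripheral blood mononuclear cells, LPS-stimulated, were dosed with chemical and read 24 h later. CD40 levels were measured by ELISA and fitted bidirectionally against DMSO as negative control and baseline.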
Turning to `O=c1c2ccccc2oc2ccccc12`, the result was inactive.

Consider `COCc1c(C(C)C)nc(C(C)C)c(/C=C/[C@@H](O)C[C@@H](O)CC(=O)O)c1-c1ccc(F)cc1`, for which the outcome was inactive.

Turning to `O=Nc1ccc(O)cc1`, the outcome was inactive.

Consider `N#[N+]c1ccc2c(S(=O)(=O)[O-])cccc2c1O`, for which the result was inactive.

The term AC50 denotes the midpoint of the concentration-response curve, whichever way the signal moves. As for `C#CC1(O)CC[C@H]2[C@@H]3CCC4=CCCC[C@@H]4[C@H]3CC[C@@]21C` (stereo not given in full), the AC50 is 20 µM (active).

As to `O=C(Cl)c1cc(C(=O)Cl)cc(C(=O)Cl)c1`, the AC50 was 15.2 µM (active).

With `CC(C)C(=O)C(C)C`, the outcome was inactive.

For `C=CC(=O)OCC(Br)CBr` (stereo not given), the AC50 is 15.6 µM (active).

On to `CCOC(=O)c1ccccc1C(=C1C=C(Br)C(=O)C(Br)=C1)c1cc(Br)c(O)c(Br)c1`, for which the AC50 was 20.9 µM (active) and 17.5 µM (active).

`c1ccc2c(c1)ccc1ncccc12`: the AC50 is 20 µM (active).

On to `CCCCC(CC)COC(=O)c1ccccc1O` (stereo not given), for which the AC50 was 18.6 µM (active).

In the case of `CCCCCCCCCCCCCCCC[N+](C)(C)CC`, the AC50 was 3.07 µM (active).

On to `COc1ccc2nc(N)sc2c1`, for which the result was inactive.

On to `CC(C)(c1cc(Br)c(OCCO)c(Br)c1)c1cc(Br)c(OCCO)c(Br)c1`, for which the AC50 is 11.9 µM (active).

As for `CCCCC/C=C\C/C=C\CCCCCCCC(=O)OC`, the concentration at half-maximal activity (AC50) is 20 µM (active).

For `Nc1ccc(N)c(Cl)c1`, the half-maximal activity concentration (AC50) is 3.22 µM (active) and 2.55 µM (active).

Regarding `CC1OC1C1CCC2(C)OC2C1` (stereo not given), the outcome was inactive.

`C=C[Si](OC(C)=O)(OC(C)=O)OC(C)=O`: the result was inactive.

In the case of `S=C(NC1CCCCC1)NC1CCCCC1`, the outcome was inactive.

For `C/C=C\C/C=C/CCCCCCCCOC(C)=O`, the AC50 was 20 µM (active).

Regarding `CCCCC(CC)COCC1CO1` (stereo not given), the result was inactive.

With `CCO[Si](CCCN=C=O)(OCC)OCC`, the outcome was inactive.

For `CO[Si](OC)(OC)c1ccccc1`, the result was inactive.

On to `CCCCNc1ccc(NCCCC)c2c1C(=O)c1ccccc1C2=O`, for which the result was inactive.

For the compound `CCO[Si](C)(OCC)OCC`, the result was inactive.

For the compound `O=C1CCCN1CCO`, the result was inactive.

Take `CN1C(=O)N(C)C(O)C1O` (stereo not given): the AC50 was 1.5 µM (active) and the result was inactive.

For the compound `C=CCOc1c(Br)cc(Br)cc1Br`, the result was inactive.

On to `CCCCCCCCc1ccc(Nc2ccc(CCCCCCCC)cc2)cc1`, for which the result was inactive.

Turning to `O=C(c1ccc(O)cc1)c1ccc(O)cc1O`, the outcome was inactive.

In the case of `CCOc1nc(F)cc2nc(S(=O)(=O)Nc3c(Cl)cccc3C(=O)OC)nn12`, the result was inactive.

`C=CC=CC=CCCCCC`: the outcome was inactive.

`c1ccc(-c2ccccn2)nc1`: the outcome was inactive.

Take `C=CCOCC(O)CCl` (stereo not given): the outcome was inactive.

In the case of `c1ccc2c(c1)ccc1cc3c(ccc4ccccc43)cc12`, the result was inactive.

Turning to `O=C(Nc1ccccc1SSc1ccccc1NC(=O)c1ccccc1)c1ccccc1`, the AC50 is 4.75 µM (active).

Read-out in another test: Interleukin-8 (IL8), CXCL8 (gene 3576)
Briefly: BSK_LPS_IL8: BioMAP Diversity Plus: LPS Assay for Interleukin-8 (IL8) Biomarker Activity (AID 2283078). As to conditions: primary human HUVEC with PBMC; actives raise or lower the signal. The procedure, abridged: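 Human umbilical vein endothelial cells co-cultured with PBMC were stimulated with LPS; IL-8 levels were measured by ELISA 24 h after chemical dosing. Activity was fitted bidirectionally against DMSO as negative control and baseline.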
With `O=c1c2ccccc2oc2ccccc12`, the result was inactive.

On to `COCc1c(C(C)C)nc(C(C)C)c(/C=C/[C@@H](O)C[C@@H](O)CC(=O)O)c1-c1ccc(F)cc1`, for which the result was inactive.

In the case of `O=Nc1ccc(O)cc1`, the outcome was inactive.

As for `N#[N+]c1ccc2c(S(=O)(=O)[O-])cccc2c1O`, the result was inactive.

`C#CC1(O)CC[C@H]2[C@@H]3CCC4=CCCC[C@@H]4[C@H]3CC[C@@]21C` (stereo not given in full): the AC50 was 35 µM (active).

In the case of `O=C(Cl)c1cc(C(=O)Cl)cc(C(=O)Cl)c1`, the AC50 is 28.8 µM (active).

As for `CC(C)C(=O)C(C)C`, the result was inactive.

`C=CC(=O)OCC(Br)CBr` (stereo not given): the AC50 is 12.5 µM (active).

Regarding `CCOC(=O)c1ccccc1C(=C1C=C(Br)C(=O)C(Br)=C1)c1cc(Br)c(O)c(Br)c1`, the AC50 is 23 µM (active) and 22.9 µM (active).

As to `c1ccc2c(c1)ccc1ncccc12`, the outcome was inactive.

Take `CCCCC(CC)COC(=O)c1ccccc1O` (stereo not given): the outcome was inactive.

As to `CCCCCCCCCCCCCCCC[N+](C)(C)CC`, the AC50 is 8.09 µM (active).

Consider `COc1ccc2nc(N)sc2c1`, for which the result was inactive.

As to `CC(C)(c1cc(Br)c(OCCO)c(Br)c1)c1cc(Br)c(OCCO)c(Br)c1`, the result was inactive.

As to `CCCCC/C=C\C/C=C\CCCCCCCC(=O)OC`, the AC50 is 29.5 µM (active).

With `Nc1ccc(N)c(Cl)c1`, the AC50 is 7.92 µM (active) and the result was inactive.

For the compound `CC1OC1C1CCC2(C)OC2C1` (stereo not given), the result was inactive.

On to `C=C[Si](OC(C)=O)(OC(C)=O)OC(C)=O`, for which the result was inactive.

For the compound `S=C(NC1CCCCC1)NC1CCCCC1`, the outcome was inactive.

For `C/C=C\C/C=C/CCCCCCCCOC(C)=O`, the AC50 is 34 µM (active).

Take `CCCCC(CC)COCC1CO1` (stereo not given): the result was inactive.

As to `CCO[Si](CCCN=C=O)(OCC)OCC`, the outcome was inactive.

As to `CO[Si](OC)(OC)c1ccccc1`, the outcome was inactive.

For `CCCCNc1ccc(NCCCC)c2c1C(=O)c1ccccc1C2=O`, the outcome was inactive.

Take `CCO[Si](C)(OCC)OCC`: the outcome was inactive.

In the case of `O=C1CCCN1CCO`, the result was inactive.

Turning to `CN1C(=O)N(C)C(O)C1O` (stereo not given), the result was inactive.

As to `C=CCOc1c(Br)cc(Br)cc1Br`, the result was inactive.

In the case of `CCCCCCCCc1ccc(Nc2ccc(CCCCCCCC)cc2)cc1`, the result was inactive.

For `O=C(c1ccc(O)cc1)c1ccc(O)cc1O`, the outcome was inactive.

For the compound `CCOc1nc(F)cc2nc(S(=O)(=O)Nc3c(Cl)cccc3C(=O)OC)nn12`, the outcome was inactive.

For the compound `C=CC=CC=CCCCCC`, the result was inactive.

As for `c1ccc(-c2ccccn2)nc1`, the outcome was inactive.

As for `C=CCOCC(O)CCl` (stereo not given), the outcome was inactive.

Regarding `c1ccc2c(c1)ccc1cc3c(ccc4ccccc43)cc12`, the AC50 is 1.84 µM (active) and the result was inactive.

With `O=C(Nc1ccccc1SSc1ccccc1NC(=O)c1ccccc1)c1ccccc1`, the AC50 was 5.19 µM (active).
